PubChem BioAssay AID777 (Sanford-Burnham Center for Chemical Genomics, 2007)
Out of some 96,000 compounds screened, about 19,000 (20%) were called active.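 Rule for the calls: active = blocking of liver enzyme CYP2C9 beyond about 50% at 5 µM (limit read from the data); inactive = the rest.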 The list is a sample of the results.

Target: Cytochrome P450 2C9 (Homo sapiens) (UniProt P11712)
Test: blockers of cytochrome P450 2C9 activity – biochemical, luminescence, ADME assay, primary screen (AID 777)
Conditions: CYP2C9 Supersomes, luciferin-H conversion, at 5 µM, hits give high values

Chain of Cytochrome P450 2C9 (Homo sapiens) (P11712 whole entry, looked up): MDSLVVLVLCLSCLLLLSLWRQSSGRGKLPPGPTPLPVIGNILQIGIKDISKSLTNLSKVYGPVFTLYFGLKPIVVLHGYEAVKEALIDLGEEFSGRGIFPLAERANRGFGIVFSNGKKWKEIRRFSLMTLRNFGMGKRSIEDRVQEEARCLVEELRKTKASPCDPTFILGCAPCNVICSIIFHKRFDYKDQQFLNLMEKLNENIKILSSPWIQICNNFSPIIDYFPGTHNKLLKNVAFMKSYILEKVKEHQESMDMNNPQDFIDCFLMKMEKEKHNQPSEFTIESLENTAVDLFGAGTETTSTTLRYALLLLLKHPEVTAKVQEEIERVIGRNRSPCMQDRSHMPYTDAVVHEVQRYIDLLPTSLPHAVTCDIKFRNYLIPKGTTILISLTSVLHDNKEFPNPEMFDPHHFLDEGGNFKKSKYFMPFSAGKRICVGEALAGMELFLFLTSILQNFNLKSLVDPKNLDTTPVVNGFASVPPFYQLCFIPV

Compound | inhibition
Cc1nc(C)c2c(c1C(F)(F)F)-c1ccccc1C2(F)F | -9.6% (inactive)
CCN(CC)Cc1c(C(=O)OC)nnn1-c1nonc1N | -22.1% (inactive)
CCOC(=O)C1=C(C)NC(=O)N(C(C)=O)C1c1ccc(Cl)cc1 (stereo unspecified) | 74.3% (active)
O=C(Cn1c(=S)nc2ccccn21)N1CCc2ccccc2C1 | 4.1% (inactive)
Cc1ccc(C(=O)Nc2nnc(-c3cccs3)s2)cc1C | 2% (inactive)
COc1ccccc1N1CC(C(=O)Nc2ccc(S(=O)(=O)N3CCOCC3)cc2)CC1=O (stereo unspecified) | 8.1% (inactive)
O=C1/C(=C\Nc2ccccc2)CCN1c1ncccn1 | 3.1% (inactive)
COc1ccc(NC(=O)Cn2nnc(C(=O)NCCc3ccc(OC)c(OC)c3)c2N)cc1 | 35.6% (inactive)
CCCCn1nc(C(=O)N2CCc3ccccc32)c2ccccc2c1=O | 41% (inactive)
COc1ccc(-n2c(SCC(=O)NCc3ccco3)nnc2-c2c[nH]c3ccccc23)cc1 | 58.8% (active)
O=C(NCc1ccccn1)c1cc(-c2ccccc2Cl)on1 | -163% (inactive)
CC(OC(=O)CN1C(=O)C2CCCCC2C1=O)C(=O)Nc1ncc(Cl)cc1Cl (stereo unspecified) | -1.7% (inactive)
Cc1cc2ncn(CCCCOc3ccccc3)c2cc1C | 27.5% (inactive)
CSc1ccc(S(=O)(=O)NC2CCCCC2)cc1 | 17.8% (inactive)
COc1ccc(-c2nnc(SCC(=O)c3ccco3)n2-c2ccccc2)cc1 | -14.6% (inactive)
Cc1ccc(-c2nnc(-c3ccc(NC(=O)c4cccs4)cc3)o2)cc1 | 56.4% (active)
CC(C)c1nc(N2CCOCC2)c(C#N)c2c1COC(C)(C)C2 | 61.7% (active)
COc1ccc(-n2c(Cc3cccn3C)nnc2SCC(=O)Nc2cc(C)cc(C)c2)cc1 | 28.5% (inactive)
CCOC(=O)c1cc2c(n(-c3ccc(C)cc3)c1=O)CCCC2=O | 12% (inactive)
Cc1cc(C)n(C(=O)c2ccc(S(=O)(=O)N3CCCC3)cc2)n1 | 86.9% (active)
C=C(C)CSc1nnc(-c2ccc(C)cc2)n1N | 1.1% (inactive)

Compound | inhibition
Cc1ccccc1C(OCC(O)CN1CCCCC1CCO)c1ccccc1 (stereo unspecified) | -0.6% (inactive)
CCOc1ccc(NC(=O)c2ccccc2NS(C)(=O)=O)cc1 | 54.1% (active)
COc1ccc(C(=O)OCC(=O)NCC2CCCCC2)cc1S(=O)(=O)N1CCCc2ccccc21 | 9.6% (inactive)
COC(=O)CNC(=O)c1ccc2c(c1)S(=O)(=O)c1ccccc1C2=O | -14.1% (inactive)
Cc1csc(NC(=O)CN2CCCCCC2)n1 | 0.6% (inactive)
CCCCc1nc2c(=O)[nH]c3ccccc3c2o1 | -4.4% (inactive)
COc1ccc(-c2cc(C)nc3nc(N)nn23)cc1 | -29.3% (inactive)
Cc1cccc(N2CCN(C(=O)C3CCN(S(=O)(=O)c4cnc[nH]4)CC3)CC2)c1C | 30.4% (inactive)
Cc1ccc(N2C(=O)C(Cc3ccccc3)NC2=S)cc1 (stereo unspecified) | 78.4% (active)
CC(=O)Nc1ccc(NS(=O)(=O)c2cc(C)sc2C)cc1 | 56.5% (active)
CC(C)CNS(=O)(=O)c1ccc(OCC(=O)Nc2ccc3c(c2)OCO3)c(Cl)c1 | 12.9% (inactive)
CCCn1c(SCC(N)=O)nnc1C(C)C | -8% (inactive)
Cn1nc(C(F)(F)F)c(C(=O)Nc2cccc(C(F)(F)F)c2)c1SCc1ccc(Cl)cc1 | 97.5% (active)
CCOc1ccc(NC(=O)N2CCN(CC)CC2)cc1 | -0.2% (inactive)
CCOC(=O)c1c(-n2cnnn2)sc(C)c1C | 10.3% (inactive)
CC(C)N(C(=O)COC(=O)c1ccccc1C(=O)N1CCN(c2ccc(F)cc2)CC1)C(C)C | 39.5% (inactive)
COC(=O)c1ccc(CSc2nncn2C)cc1 | 21.6% (inactive)
Cc1occc1C(=O)Nc1nnc(C2CCCCC2)s1 | 0.6% (inactive)
CSC1=NCCN1C(=O)c1ccc(S(=O)(=O)N2CCOCC2)cc1 | 0.8% (inactive)
CCOC(=O)CSc1nnc(CNC(=O)c2cccs2)n1-c1ccccc1 | -10.4% (inactive)
O=S1(=O)CCN2C(=N1)SC1=C2CCN(Cc2ccccc2)C1 | 0.4% (inactive)

Compound | inhibition
COC(=O)c1ccccc1NC(=O)C1CCN(S(=O)(=O)c2cc(OC)ccc2OC)CC1 | 92.2% (active)
COc1ccc2occ(C(=O)c3ccc(N=C(C)N(C)C)cc3)c2c1 | -17.7% (inactive)
COCCCNCC(=O)Nc1sc(C)c(C)c1C(=O)OC | 39.5% (inactive)
O=C(c1ccc(-n2cnnn2)cc1)N1CCN(C(c2ccccc2)c2ccccc2)CC1 | 83.4% (active)
O=C(c1ccccc1-c1ccccc1)N1CCOCC1 | 5% (inactive)
COc1ccc(CN2CCn3ncc(C(=O)Nc4ccc(Cl)cc4Cl)c3C2=O)cc1 | 14.3% (inactive)
CN(C)/C=C(/C(=O)c1ccc(Cl)cc1)S(=O)(=O)c1ccccc1 | -9.5% (inactive)
O=C(CCN1C(=O)c2ccncc2C1=O)Nc1ccc2c(c1)OCCO2 | -3.9% (inactive)
O=C(NC1=NCCS1)c1ccc(Cl)s1 | 3.9% (inactive)
C=CCN1C(=O)C(O)(CC(=O)c2ccc(Cl)cc2)c2ccccc21 (stereo unspecified) | 67.9% (active)
COc1ccc(CCN2C(=O)c3[nH]nc(-c4ccccc4O)c3C2c2ccc(C)cc2)cc1OC (stereo unspecified) | 58% (active)
Cc1cc(C)cc(N(C(C)C(=O)Nc2c(C)n(C)n(-c3ccccc3)c2=O)S(C)(=O)=O)c1 (stereo unspecified) | 16.6% (inactive)
COC(=O)Nc1ncc(CN2C(=O)c3ccccc3C2=O)s1 | -12% (inactive)
O=C(NC1CC1)c1ccc2c(c1)NC(=O)c1ccccc1S2 | 11.1% (inactive)
COC(=O)c1ccc(CSc2nc3cc(Cl)ccc3o2)cc1 | -7.6% (inactive)
CN1/C(=C\C(=O)c2oc3ccccc3c2N)C(C)(C)c2ccccc21 | 47.6% (inactive)
C(=N/N1CCN(c2ccccc2)CC1)/c1cccs1 | 40.3% (inactive)
COCCNC(=S)c1ccc(OC)cc1 | -13.3% (inactive)
Cc1ccc(NC(=O)NCC(c2cccnc2)N2CCOCC2)cc1 (stereo unspecified) | 2.5% (inactive)
